Here are results for 9 compounds from PubChem BioAssay (NCI).

What all share (test): NCI-60 one-dose screen, 48 h (100 = growth as untreated, 0 = no growth, -100 = all killed)
One assay deals with SK-MEL-2 melanoma. As to conditions: 10 µM unless noted.
The next assay deals with EKVX NSCLC. The following applies: 10 µM unless noted.
The test system of the next assay is SN12C renal. As to conditions: 10 µM unless noted.
A further assay relates to UO-31 renal. As to conditions: 10 µM unless noted.
The subject of the next assay is ACHN renal. The following applies: 10 µM unless noted.
The test system of another assay is CAKI-1 renal. As to conditions: 10 µM.
The test system of another assay is A498 renal. The following applies: 10 µM unless noted.
The subject of another assay is CCRF-CEM leukemia. The following applies: 10 µM unless noted.
In the next assay the test system is RPMI-8226 leukemia. The following applies: 10 µM unless noted.
The next assay relates to OVCAR-8 ovarian. As to conditions: 10 µM unless noted.
The test system of another assay is OVCAR-5 ovarian. The following applies: 10 µM unless noted.
The subject of another assay is OVCAR-4 ovarian. The following applies: 10 µM unless noted.
The next assay concerns SK-OV-3 ovarian. The following applies: 10 µM unless noted.
For another assay, the system named is IGROV1 ovarian. The following applies: 10 µM unless noted.
The subject of another assay is OVCAR-3 ovarian. As to conditions: 10 µM unless noted.
The next assay relates to HS 578T breast. The following applies: 10 µM unless noted.
A further assay concerns NCI/ADR-RES ovarian. The following applies: 10 µM unless noted.
A further assay has as its system MOLT-4 leukemia. The following applies: 10 µM unless noted.
A further assay deals with SR leukemia. The following applies: 10 µM unless noted.

The panel holds about 83,000 compounds, 20% with a hit somewhere; the sample as a whole holds those more often.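 The test compound was applied at a single concentration to cells in 96-well plates for 48 hours, and percent growth was recorded.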 A number with no mark means an inactive call. Activity calls are given as the source filed them. The calls were made as follows: active = growth percent below 10; inactive = the rest.

With `CCn1c(SCC(=O)c2ccc(Br)cc2)nnc1-c1cc2c([nH]c3ccccc32)c(-c2cccc(O)c2)n1`, the growth in the assay on SK-MEL-2 melanoma is 69.9%; in the assay on EKVX NSCLC, 67.2%; in the assay on SN12C renal, 96.5%; with UO-31 renal, 70.4%; in the assay on ACHN renal, 60.5%; in the assay with CAKI-1 renal, 83.7%. In addition, the growth in the assay on A498 renal is 73.5%; in the assay with CCRF-CEM leukemia it was 78.5%; with RPMI-8226 leukemia, 69.4%; with OVCAR-8 ovarian it was 77.5%; in the assay with OVCAR-5 ovarian, 95.1%; in the assay with OVCAR-4 ovarian, 71.4%. Besides, the growth with SK-OV-3 ovarian is 86.7%; in the assay with IGROV1 ovarian, 88.5%; with OVCAR-3 ovarian, 80.4%; with HS 578T breast it was 73.7%; with NCI/ADR-RES ovarian it was 81.1%.
In the case of `O=C(Nc1ccc(-n2ccc3c(NC(=O)c4ccccc4)ncnc32)cc1)c1ccc(Cl)c(C(F)(F)F)c1`, the growth in the assay with SK-MEL-2 melanoma was 34.7%; in the assay on EKVX NSCLC it was 47.7%; in the assay on SN12C renal, 22%; in the assay on UO-31 renal, 32.7%; in the assay with ACHN renal, 27.6%; in the assay on CAKI-1 renal, 34.8%. The growth with A498 renal is 80.1%; with CCRF-CEM leukemia, 7.36% (active); in the assay on MOLT-4 leukemia, 4.17% (active); with SR leukemia, -19.6% (active); with OVCAR-8 ovarian, 3.65% (active); in the assay with OVCAR-5 ovarian it was 52%. Moreover, the growth in the assay with OVCAR-4 ovarian was 17.1%; with SK-OV-3 ovarian it was 65.6%; in the assay with IGROV1 ovarian it was 15.3%; in the assay with OVCAR-3 ovarian, -3.5% (active); in the assay with NCI/ADR-RES ovarian it was 29.9%.
On to `O=C(NCCNc1nccc(-c2c(-c3cccc(O)c3)nc3sccn23)n1)Nc1cccc(C(F)(F)F)c1`, for which the growth in the assay on SK-MEL-2 melanoma is 54.4%; in the assay with EKVX NSCLC, 91.2%; in the assay with SN12C renal it was 70.7%; with UO-31 renal it was 75.2%; in the assay with ACHN renal it was 85.1%; with CAKI-1 renal, 90.3%. In addition, the growth with A498 renal was 111%; with CCRF-CEM leukemia, 23.1%; in the assay on MOLT-4 leukemia, 59.8%; in the assay on SR leukemia, 59.2%; with RPMI-8226 leukemia it was -4.81% (active); with OVCAR-8 ovarian it was 41.2%. Also, the growth was 117% in the assay on OVCAR-5 ovarian; 110% with OVCAR-4 ovarian; 85% in the assay with SK-OV-3 ovarian; 65.6% with IGROV1 ovarian; 76.7% with OVCAR-3 ovarian; 108% with NCI/ADR-RES ovarian.
On to `O=C(Nc1ccc(-n2ccc3c(NC(=O)c4ccccc4)ncnc32)cc1)Nc1ccc(Cl)c(C(F)(F)F)c1`, for which the growth in the assay on SK-MEL-2 melanoma was -22.3% (active); in the assay on EKVX NSCLC, 8.35% (active); with SN12C renal it was 16.4%; with UO-31 renal, 23.5%; in the assay with ACHN renal, 4.23% (active); in the assay with CAKI-1 renal, -36.8% (active). Moreover, the growth is 18.3% in the assay with A498 renal; -14.5% (active) in the assay on CCRF-CEM leukemia; 1.2% (active) with MOLT-4 leukemia; 6.03% (active) with SR leukemia; -38% (active) with RPMI-8226 leukemia; -25.3% (active) in the assay with OVCAR-8 ovarian. In addition, the growth with OVCAR-5 ovarian was 17.8%; in the assay with OVCAR-4 ovarian, -42.8% (active); in the assay with SK-OV-3 ovarian it was 79.2%; in the assay with IGROV1 ovarian it was -3.16% (active); in the assay with OVCAR-3 ovarian it was -86.6% (active); with NCI/ADR-RES ovarian it was 16%.
`O=C1COc2ccccc2C(=O)N1CCCCNc1ccccc1`: the growth in the assay on SK-MEL-2 melanoma was 104%; in the assay with EKVX NSCLC, 106%; with SN12C renal, 58.4%; in the assay with UO-31 renal, 12.2%; with ACHN renal, 110%; with CAKI-1 renal, 107%. Further, the growth in the assay on CCRF-CEM leukemia was 1.06% (active); in the assay with MOLT-4 leukemia, 34.1%; with SR leukemia, 84.8%; in the assay on RPMI-8226 leukemia it was 28.3%; in the assay with OVCAR-8 ovarian, 93.9%; in the assay with OVCAR-5 ovarian, 107%. Moreover, the growth in the assay with OVCAR-4 ovarian was 112%; with SK-OV-3 ovarian it was 84.8%; with IGROV1 ovarian, 99.9%; in the assay with OVCAR-3 ovarian, 105%; in the assay on HS 578T breast, 108%; in the assay with NCI/ADR-RES ovarian, 94.6%.
As to `COc1ccc(-c2nn(-c3ccc(NC(=O)Nc4ccc(Cl)c(Cl)c4)cc3)cc2-c2ccncc2)cc1Cl`, the growth with SK-MEL-2 melanoma is -35.5% (active); in the assay on EKVX NSCLC it was 21.5%; with SN12C renal, 20.5%; in the assay on UO-31 renal it was 16.9%; in the assay with ACHN renal, 14.8%; with CAKI-1 renal it was 3.8% (active). The growth was 10.7% with A498 renal; 12.6% in the assay with CCRF-CEM leukemia; 10.5% with MOLT-4 leukemia; 5.18% (active) in the assay on SR leukemia; -30% (active) in the assay with RPMI-8226 leukemia; 11.6% with OVCAR-8 ovarian. In addition, the growth in the assay on OVCAR-5 ovarian was 22.6%; with OVCAR-4 ovarian, 49.4%; with SK-OV-3 ovarian, 34.6%; with IGROV1 ovarian it was 36.6%; in the assay on OVCAR-3 ovarian, 7.34% (active); with NCI/ADR-RES ovarian, 12.8%.
As for `O=C1OC(=O)C2C3CC(c4ccccc43)C12` (centres undefined), the growth is 125% with SK-MEL-2 melanoma; 99.3% in the assay on EKVX NSCLC; 113% in the assay with SN12C renal; 76.2% in the assay on UO-31 renal; 90.1% in the assay on ACHN renal; 110% with A498 renal. The growth with CCRF-CEM leukemia is 98.8%; in the assay on MOLT-4 leukemia, 104%; in the assay with SR leukemia, 104%; in the assay on RPMI-8226 leukemia, 99.7%; in the assay on OVCAR-8 ovarian it was 92.4%; with OVCAR-5 ovarian, 85.5%. Besides, the growth with OVCAR-4 ovarian was 112%; with SK-OV-3 ovarian it was 95.8%; in the assay on IGROV1 ovarian, 109%; in the assay on OVCAR-3 ovarian, 125%; in the assay with NCI/ADR-RES ovarian it was 112%.
For the compound `Nc1ncc(-c2ccc3ncnc(Nc4cncc(Cl)c4)c3c2)cn1`, the growth with SK-MEL-2 melanoma was 66.4%; with EKVX NSCLC, 33%; in the assay with SN12C renal, 69.8%; in the assay with UO-31 renal, 41.9%; with ACHN renal, 41.6%; in the assay with A498 renal it was 0.263% (active). Also, the growth is 84.5% in the assay on CCRF-CEM leukemia; 77.8% in the assay with MOLT-4 leukemia; 73.8% in the assay on SR leukemia; 50.1% with RPMI-8226 leukemia; 76.8% with OVCAR-8 ovarian; 52% in the assay on OVCAR-5 ovarian. For the same compound, the growth in the assay with OVCAR-4 ovarian is 66.8%; with SK-OV-3 ovarian it was 46.5%; in the assay with IGROV1 ovarian it was 7.85% (active); with OVCAR-3 ovarian it was 59.9%; in the assay on HS 578T breast it was 61.6%; with NCI/ADR-RES ovarian, 82.2%.
On to `Fc1ccc(Nc2ncnc3ccc(-c4cn[nH]c4)cc23)cc1Cl`, for which the growth in the assay with SK-MEL-2 melanoma was 45.3%; with EKVX NSCLC, 22.4%; in the assay on SN12C renal it was 56.8%; in the assay on UO-31 renal, 45.6%; in the assay with ACHN renal, 26.1%; in the assay on A498 renal it was 7.79% (active). Besides, the growth was 75.3% in the assay on CCRF-CEM leukemia; 56.7% in the assay on MOLT-4 leukemia; 0.823% (active) in the assay with SR leukemia; 38.9% in the assay with RPMI-8226 leukemia; 44.1% in the assay with OVCAR-8 ovarian; 75.7% in the assay on OVCAR-5 ovarian. The growth was 55.5% in the assay with OVCAR-4 ovarian; -11.6% (active) in the assay with SK-OV-3 ovarian; 5.6% (active) with IGROV1 ovarian; 50.6% with OVCAR-3 ovarian; 31.4% in the assay on HS 578T breast; 51.6% with NCI/ADR-RES ovarian.
